# According to the GenesisPotency data set:
# About 3,000 (1%) of roughly 290,000 compounds were called active. Rule as the data show it: active = inhibition mostly above about 36% (no sharp cut-off); inactive = mostly below about 34%. Only a selection was taken, and actives are over-represented in it overall.
# Biological target: T1, Nucleotide-binding oligomerization domain-containing protein 1, Homo sapiens (UniProt Q9Y239)
# T1 sequence (whole entry): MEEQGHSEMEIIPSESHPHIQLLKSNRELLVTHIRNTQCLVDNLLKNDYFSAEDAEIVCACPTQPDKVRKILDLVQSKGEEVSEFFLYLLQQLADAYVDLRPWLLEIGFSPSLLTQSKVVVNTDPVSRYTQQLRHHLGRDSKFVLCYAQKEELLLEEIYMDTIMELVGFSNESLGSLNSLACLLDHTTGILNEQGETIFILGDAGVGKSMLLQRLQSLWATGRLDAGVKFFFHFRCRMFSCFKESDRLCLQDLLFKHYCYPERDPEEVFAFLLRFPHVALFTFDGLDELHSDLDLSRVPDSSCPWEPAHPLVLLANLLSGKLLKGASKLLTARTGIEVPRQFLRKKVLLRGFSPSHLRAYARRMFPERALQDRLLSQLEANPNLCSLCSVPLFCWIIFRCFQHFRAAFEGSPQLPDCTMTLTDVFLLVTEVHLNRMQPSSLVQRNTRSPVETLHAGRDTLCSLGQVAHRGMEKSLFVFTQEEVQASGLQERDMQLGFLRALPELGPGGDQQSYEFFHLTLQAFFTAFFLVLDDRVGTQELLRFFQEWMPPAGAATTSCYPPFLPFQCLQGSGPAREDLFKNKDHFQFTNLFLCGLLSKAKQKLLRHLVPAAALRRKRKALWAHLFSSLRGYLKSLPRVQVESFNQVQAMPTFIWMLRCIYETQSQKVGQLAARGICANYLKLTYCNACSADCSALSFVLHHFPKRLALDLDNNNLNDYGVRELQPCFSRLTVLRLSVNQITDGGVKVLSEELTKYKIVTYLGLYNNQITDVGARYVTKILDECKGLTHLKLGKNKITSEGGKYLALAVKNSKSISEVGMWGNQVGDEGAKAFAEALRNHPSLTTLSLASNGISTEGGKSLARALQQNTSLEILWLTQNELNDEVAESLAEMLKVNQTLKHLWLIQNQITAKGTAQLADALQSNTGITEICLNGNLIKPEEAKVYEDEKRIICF
# Assay: NOD1 signaling inhibitors, primary screen, cell-based, luminescence, uHTS (AID 1578)
row,SMILES,outcome
1,O=C(CSc1n[nH]c(-c2ccccn2)n1)Nc1cccc(Cl)c1,active
2,Cc1cc(N2CCOCC2)c2c(N)c(Br)cc(C)c2n1,active
3,OCCCNc1nccc(-c2cc(Nc3cccc(Cl)c3)ncn2)n1,active
4,CCCCCCCC[n+]1cccc2c3ccccc3ccc21.[I-],active
5,Cc1ccc(C(=O)Nc2ccccc2-c2ccccc2)cc1[N+](=O)[O-],active
6,C/C(=N\NC(=O)COc1ccccc1-c1ccccc1)c1ccccn1,active
7,COc1ccc(-c2cc(C)no2)cc1S(=O)(=O)N1CCN(c2ccccc2F)CC1,active
8,COCC1CCN(C(=O)c2cc(COc3cccc4cnccc34)on2)CC1,active
9,NC(=O)c1sc2nc3c(c(-c4ccco4)c2c1N)CCCC3,active
10,Cc1ccc(-n2nc3c(=O)n(C(C)C(=O)NCCC4=CCCCC4)nc(C)c3c2C)cc1 (centres undefined),active
11,O=C(CCl)N1N=C(c2ccco2)CC1c1ccco1 (centres undefined),active
12,Cc1ccc(C(=O)CN2C(=O)c3ccccc3S2(=O)=O)cc1,active
13,c1ccc(C2=Nn3c(nnc3-c3ccncc3)SC2)cc1,active
14,Cc1ccc(C)c(OCC(=O)Nc2nc3ccc([N+](=O)[O-])cc3s2)c1C,active
15,O=C(Nc1nnc(-c2ccccc2)o1)c1ccc(Cl)cc1,active
16,COc1cc(OC)c(N(C)S(=O)(=O)c2cccc(C(=O)OCC(=O)c3c[nH]c4ccccc34)c2)cc1Cl,active
17,Cc1cc(Cl)c(S(=O)(=O)N2CCCCCC2)cc1OCC(=O)NC1CCCCC1,active
18,Fc1ccc(NC(=S)NNc2ncc(C(F)(F)F)cc2Cl)c(F)c1,active
19,O=C(N/N=C/c1ccc([N+](=O)[O-])s1)c1ccncc1,active
20,O=c1cc(CSc2ccc(Cl)cc2)nc(-c2ccccn2)[nH]1,active
21,CN(C)S(=O)(=O)c1cccc(NC(=O)c2ccc(COc3ccccc3)cc2)c1,active
22,CC(=O)c1c(C)n(-c2ccccc2)c2ccc(O)cc12,active

row,SMILES,outcome
1,CC1=Nc2ccccc2/C1=C/c1sc(=N)n(-c2nccs2)c1O,active
2,Cc1cccc(Sc2c(C=O)c3ccccc3n2C)c1,active
3,COc1cccc(CN(C)C(=O)c2cc(COc3ccc4ncccc4c3)on2)c1,active
4,CCCS(=O)(=O)c1nnnn1-c1cccc(OC)c1,active
5,CCOC(=O)N1CCN(C(=O)c2ccc(Cn3c(=S)[nH]c4cc5c(cc4c3=O)OCO5)cc2)CC1,active
6,Cc1nc(N)c(C#N)c(-c2cccnc2)c1-c1ccccc1,active
7,O=C(Nc1nc(-c2ccccc2)cs1)c1ccccc1NS(=O)(=O)c1ccc(F)cc1,active
8,COc1ccc2[nH]cc(C(=O)CCl)c2c1,active
9,CCOc1cccc(-c2c(C(=O)N/N=C(\C)c3ccccn3)nnn2-c2nonc2N)c1,active
10,O=C(Nc1cc(C(F)(F)F)cc(C(F)(F)F)c1)Nc1cnn(-c2ccc([N+](=O)[O-])cc2)c1C(F)(F)F,active
11,CCN(CC)S(=O)(=O)c1cccc(-n2c(O)c(C=Nc3ccccc3C(=O)O)c3ccccc3c2=O)c1,active
12,CCOC(=O)C1=C(C)N=c2s/c(=C/c3cccc([N+](=O)[O-])c3O)c(=O)n2C1c1ccccc1 (centres undefined),active
13,Cc1ccc(C(=O)NC(=C(Cl)Cl)S(=O)(=O)c2ccccc2)cc1,active
14,CCOC(=O)c1csc(Nc2nc3ccc(F)cc3s2)n1,active
15,COc1ccccc1NS(=O)(=O)c1cccc(-n2c(O)c(C=Nc3ccccc3C(=O)O)c3ccccc3c2=O)c1,active
16,Cc1ccccc1N(Cc1cc(=O)[nH]c2ccccc12)C(=O)CCl,active
17,CN(Cc1ccccc1)C1=CC(=[N+]2CCCCC2)CC(C)(C)C1.[I-],active
18,O=C(N/N=C/c1ccccn1)c1cc(-c2ccccc2)nc2ccccc12,active
19,CCCCNC(=O)c1sc(=S)n2c1[nH]c(=O)c1ccccc12,active
20,O=C1CSc2ccc(C(=O)Nc3cccc(S(=O)(=O)Nc4ccc(Br)cc4)c3)cc2N1,active
21,CCN(CC)S(=O)(=O)c1ccc2[nH]cc(C(=O)NCCC3=CCCCC3)c(=O)c2c1,active
22,Cc1ccc(C)c(NC(=O)c2ccccc2NS(=O)(=O)c2cc([N+](=O)[O-])ccc2C)c1,active

row,SMILES,outcome
1,CCC(C)N(CC(=O)Nc1cccc(C)c1C)C(=O)CCl (centres undefined),active
2,COc1ccc(Cc2nc3ccc(C(=O)N4CCN(C)C(C)C4)cc3o2)cc1OC (centres undefined),active
3,O=C(Sc1cccc2cccnc12)c1ccc(F)cc1,active
4,Cc1c(C#N)c(NC(=O)CCl)n(Cc2cccs2)c1C,active
5,Cc1sc2nc(SCc3ccc(C(=O)O)cc3)n(Cc3ccco3)c(=O)c2c1C,active
6,S=C(Nc1ccc(Cl)c(Cl)c1)NC1CCCCC1,active
7,N#CC(C#N)=C(Nc1ccc(F)cc1)SCc1cccc(Br)c1,active
8,O=S1(=O)C=C(Sc2nc3ccccc3s2)c2ccccc21,active
9,Br.CCCCCCCCCn1c2c(c(=N)c3c1CCC3)CCCC2,active
10,O=C(Sc1cccc2cccnc12)c1ccccc1Br,active
11,Cc1cccc(NC(=S)N/N=C/c2ccc([N+](=O)[O-])s2)c1,active
12,c1ccc(CN2CCN(c3ncnc4c3[nH]c3ccccc34)CC2)cc1,active
13,COc1ccc(Cn2c(O)c(C=Nc3ccccc3C(=O)O)c3ccccc3c2=O)cc1,active
14,Cc1ccc(N=c2oc3cc(O)ccc3cc2C(N)=O)cc1,active
15,O=C(Nc1ccc2nc3n(c(=O)c2c1)CCCCC3)c1c(F)ccc([N+](=O)[O-])c1F,active
16,Nc1nccc(-c2ccc(-n3cnc4ccccc43)cc2)n1,active
17,CCn1c(Oc2ccccc2F)nc2c1c(=O)n(C)c(=O)n2C,active
18,Cc1cc(Br)ccc1SCC(=O)OC/C(O)=C(\C#N)c1nc2ccccc2[nH]1,active
19,COc1cccc(C(=O)Nc2ccc3nc(N4CCN(c5ncccn5)CC4)cc(C)c3c2)c1OC,active
20,CCn1nc(C)c(NC(=O)/C=C/c2ccc(OC)c(COc3ccc(Br)cc3)c2)c1C,active
21,Cc1ccccc1Oc1cc(-n2ncc(Cl)c(Cl)c2=O)ncn1,active
22,COc1cccc(CNc2ncnc3cc(Cl)ccc23)c1,active

row,SMILES,outcome
1,Cc1ccc(-c2nn(-c3ccccc3)cc2/C=N/NC(=O)c2ccc(Br)o2)cc1,active
2,Cc1ccc(NC(=O)c2ccccc2NS(=O)(=O)c2ccc(F)cc2)cc1S(=O)(=O)N1CCCCC1,active
3,CCc1c(C)sc2nc(C(C)C)nc(SCC(=O)N3CCc4ccccc4C3)c12,active
4,O=C(Nc1cccc(S(=O)(=O)N2CCCCC2)c1)c1ccccc1NS(=O)(=O)c1ccc(F)cc1,active
5,COc1ccccc1OCC(=O)OC/C(O)=C(\C#N)c1nc2ccccc2[nH]1,active
6,Cc1cccc(CS(=O)(=O)c2ncc(Cl)c(C(=O)Nc3c(C)cccc3C)n2)c1,active
7,Cc1nn(-c2ccccc2)c(Cl)c1CN(C(=O)CCl)c1ccc(Cl)cc1,active
8,Cc1ccc(-n2c(-c3ccc(Br)cc3)c[n+]3c2CCc2ccc4cccnc4c2-3)cc1.[Br-],active
9,NC(=O)c1cc2ccncc2c2ccccc12,active
10,Cc1[nH]c(=O)c(C(=O)/C=C/c2ccccc2)c2c1CCCC2,active
11,CCCOc1cccc(-c2cc(C(=O)N/N=C/c3ccccn3)c3ccccc3n2)c1,active
12,Br.O=[N+]([O-])c1ccc(N/N=C/c2sc(N3CCOCC3)nc2-c2ccccc2)c(S(=O)(=O)Nc2ccc(Cl)cc2)c1,active
13,Cc1cc(C)c(C)c(S(=O)(=O)N2CCN(c3ncnc4sc(C)c(C)c34)CC2)c1C,active
14,Cc1c(CCC(=O)O)c(=O)oc2cc3oc4c(c3cc12)CCCC4,active
15,CC1CCC/C=C/C(=O)c2c(O)cc(O)cc2CC(=O)O1 (centres undefined),active
16,O=C(Nc1nc(-c2cccs2)cs1)c1ccc(S(=O)(=O)N2CCCC2)cc1,active
17,CCOC(=O)c1sc(NC(=O)c2cc(-c3ccccc3C)nc3ccccc23)c(C#N)c1C,active
18,Cc1cc2c(NCc3ccccc3)ncnc2s1.Cl,active
19,O=C(Nc1ccc(Cl)c(Cl)c1)Nc1ccccc1NS(=O)(=O)c1cccs1,active
20,COc1ccc(-c2cc(C(F)(F)F)nc(S(C)(=O)=O)n2)cc1OC,active
21,CCc1nnc(NC(=O)c2ccc(Cl)c(S(=O)(=O)N3CCc4ccccc43)c2)s1,active
22,O=C(Oc1c(-c2ccccc2)c(=O)n2c3c(cccc13)CC2)c1ccccc1,active

row,SMILES,outcome
1,O=[N+]([O-])c1cccc(NC(=S)Nc2nc(-c3ccc(Cl)cc3Cl)cs2)c1,active
2,Cc1[nH]n(-c2ccccc2)c(=O)c1/C=N/NC(=O)c1cccc([N+](=O)[O-])c1,active
3,Cn1c(=O)c2c(nc(NCc3ccco3)n2C/C=C/c2ccccc2)n(C)c1=O,active
4,N#Cc1ccc(C(=O)Nc2nc(-c3cccs3)c(C(=O)C(F)(F)F)s2)cc1,active
5,O=C(Nc1nnc(-c2cccs2)o1)c1cccc(C(F)(F)F)c1,active
6,N#Cc1c2ccc(O)cc2n2ccccc12,active
7,O=[N+]([O-])c1ccc(Sc2cccc3cccnc23)c([N+](=O)[O-])c1,active
8,COc1cccc2sc(Nc3nc(-c4ccccn4)cs3)nc12,active
9,COc1ccccc1C(=O)Nc1nc(-c2ccc(S(=O)(=O)N3CCOCC3)cc2)cs1,active
10,O=C(CSc1cccc2cccnc12)Nc1ccc(S(=O)(=O)N2CCOCC2)cc1,active
11,Cc1ccc(-n2ncc3c2CCCC3NC(=O)c2ocnc2C)cc1C (centres undefined),active
12,Cc1ccc(C(=O)NC(=S)N(C)C2CCCCC2)cc1Br,active
13,CCCN(CCC)S(=O)(=O)c1ccc(C(=O)Nc2nnc(-c3cc(OC)cc(OC)c3)o2)cc1,active
14,COc1ccc(-n2c(C)c(C(C)=O)c3cc(O)ccc32)cc1,active
15,O=c1cc(C(F)(F)F)[nH]c2ccc(OC(F)(F)F)cc12,active
16,C=C1C(=O)[C@@]23[C@H](O)C[C@@H]4C(C)(C)CC[C@H](O)[C@@]4(C)[C@@H]2CC[C@@H]1[C@H]3O,active
17,CCC(C)Cn1c([O-])cc2nn(-c3nc4ccccc4s3)c(=O)c-2c1C.[Na+] (centres undefined),active
18,O=C(c1cnc(N2CCN(c3ccccn3)CC2)c2ccccc12)N1CCN(c2cccc(Cl)c2)CC1,active
19,CC(=O)c1c(O)c(C)c(O)c2c1OC1=CC(=O)C(C(C)=O)C(=O)[C@@]12C (some centres undefined),active
20,COc1ccc(Br)cc1/C=C/C(=O)c1ccc(NC(C)=O)cc1,active
21,CC(NC(=O)OCc1ccccc1)C(=O)Oc1cc2oc(=O)cc(-c3ccccc3)c2cc1Cl (centres undefined),active
